Measurements reported in PubChem BioAssay (NCI).
Several values for one entry are separate records, joined by “and”; a condition that tells them apart may be missing. Equal values may be shown once. The panel holds about 83,000 compounds, 20% with a hit somewhere; the sample as a whole holds those more often.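 Compound tested at a single concentration for 48 hours in 96-well plates; a percent growth value below 10 was scored as active.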 Values without a mark were called inactive. Activity calls are given as the source filed them.

How the values were obtained:
Experiment in all cases: NCI-60 one-dose screen, 48 h (100 = growth as untreated, 0 = no growth, -100 = all killed)
Conditions in all cases: 10 µM unless noted
HCT-15 colon = test system: HCT-15 colon
SNB-75 CNS = test system: SNB-75 CNS
SNB-19 CNS = test system: SNB-19 CNS
U251 CNS = test system: U251 CNS
PC-3 prostate = test system: PC-3 prostate
SK-MEL-5 melanoma = test system: SK-MEL-5 melanoma
UACC-62 melanoma = test system: UACC-62 melanoma
LOX IMVI melanoma = test system: LOX IMVI melanoma
SK-MEL-28 melanoma = test system: SK-MEL-28 melanoma
SK-MEL-2 melanoma = test system: SK-MEL-2 melanoma
EKVX NSCLC = test system: EKVX NSCLC
SN12C renal = test system: SN12C renal
UO-31 renal = test system: UO-31 renal
TK-10 renal = test system: TK-10 renal
ACHN renal = test system: ACHN renal
CAKI-1 renal = test system: CAKI-1 renal
A498 renal = test system: A498 renal
CCRF-CEM leukemia = test system: CCRF-CEM leukemia
MOLT-4 leukemia = test system: MOLT-4 leukemia
HT29 colon = test system: HT29 colon

Row | Structure (SMILES) | growth (HCT-15 colon) | growth (SNB-75 CNS) | growth (SNB-19 CNS) | growth (U251 CNS) | growth (PC-3 prostate) | growth (SK-MEL-5 melanoma) | growth (UACC-62 melanoma) | growth (LOX IMVI melanoma) | growth (SK-MEL-28 melanoma) | growth (SK-MEL-2 melanoma) | growth (EKVX NSCLC) | growth (SN12C renal) | growth (UO-31 renal) | growth (TK-10 renal) | growth (ACHN renal) | growth (CAKI-1 renal) | growth (A498 renal) | growth (CCRF-CEM leukemia) | growth (MOLT-4 leukemia) | growth (HT29 colon)
1 | O=C1C=CC(=O)N1c1ccc2ccccc2c1 | 56.3% and 91.1% | 88.9% and 105% | 103% and 107% | 95.9% and 96.5% | 91% and 90% | 106% and 102% | 98.8% and 93.6% | 91.6% and 77.6% | 110% and 116% | 98.2% and 101% | 112% and 95% | 99.3% and 91.1% | 68.3% and 72.8% | 96.2% and 36.7% | 38% and 50.3% | 53.7% and 83% | 101% | 41.3% and 33.4% | 49.7% and 37.1% | –
2 | Clc1ccc(CNc2ccc3nc(CCC4CCCCC4)[nH]c3c2)cc1 | 9.61% (active) | 77.2% | 71.1% | 43.8% | 46.7% | 0.653% (active) | 67.4% | 72% | 42% | 85.6% | 75.6% | 59.1% | 29.9% | – | 76.6% | 50.4% | 45.8% | 41.4% | 39.1% | –
3 | O/N=C(/c1ccccc1)c1ccc2c3c(cccc13)CC2 | 84.7% and 77.3% | 74.8% and 58.4% | 98.5% and 94.1% | 90.1% and 89.3% | 80% and 77.5% | 98.1% and 91.1% | 84.6% and 74.7% | 89.6% and 89.1% | – | 96.2% and 92.7% | 79.5% | 93.1% and 85.7% | 73.4% and 81.3% | 113% and 89.7% | – | 71.5% and 72.5% | 78.3% and 89.2% | 75.3% and 82.8% | 74.7% and 72.9% | 97.5% and 86.4%
4 | COc1ccc(C2Nc3nc(SC)nc(N)c3N=C3c4ccccc4CCC32)cc1 (stereo unspecified) | 75.9% | 92.5% | 104% | 95% | 54.7% | 80.2% | 85.3% | 89.9% | 103% | 107% | 58.5% | 109% | 73.3% | 158% | 103% | 85.6% | 48.8% | 47.8% | 69.7% | –
5 | COc1ccc(C2=C(CN)C(O)NC(=NCC(=O)c3ccc4ccccc4c3)N2)cc1 (stereo unspecified) | 106% | 87.2% | 104% | 102% | 104% | 108% | 101% | 95.5% | – | 99.9% | 113% | 103% | 81% | 98.1% | 94.5% | – | 118% | 110% | 98% | 101%
6 | COC1=CC(c2ccc[nH]2)=N/C1=C\c1[nH]c(C)c(C(=O)Oc2ccccc2)c1C | -35.1% (active) | -16.6% (active) | 20.9% | -16.5% (active) | 17.6% | -99.9% (active) | -62.8% (active) | -86.1% (active) | -77.9% (active) | -68.6% (active) | -19.9% (active) | 0.383% (active) | -87.2% (active) | -6.73% (active) | -90.3% (active) | -23.8% (active) | -46.7% (active) | 18.6% | 3.87% (active) | –
7 | COc1ccc(-c2c[nH]c(C(=O)O)c2-c2cc(OC)c(OC)c(OC)c2)cc1 | 31.7% | -15.5% (active) | 41.3% | 49.5% | 32.8% | 19.2% | 37.7% | 47.2% | 61.7% | 49.2% | 63.3% | 43.9% | 31.9% | 63.3% | 38.4% | 29.8% | -14.5% (active) | 42.2% | 56.4% | –
8 | C=C1CC[C@@H]2[C@](C)(COC(C)=O)[C@H](OC(C)=O)CC[C@@]2(C)[C@@H]1CC(Nc1ccc(S(=O)(=O)Nc2nccs2)cc1)C1=CCOC1=O (stereo partly specified) | -39.2% (active) | 28.3% | 49.1% | 4.21% (active) | 21.8% | 31.4% | 21.2% | -88.3% (active) | -16.3% (active) | 28.4% | 73.4% | 15.6% | 13.5% | 55% | -46.6% (active) | 55.9% | 85% | -27.7% (active) | -4.45% (active) | –
9 | Cc1c(CC(=O)OCCO)cc(-c2ccc(Cl)cc2)n1-c1ccccc1 | 94.4% | 65.9% | 95.3% | 91.7% | 101% | 88.8% | 77.7% | 94% | 109% | 103% | 95.5% | 92.4% | 75.5% | 115% | 100% | 87.6% | 87.9% | 99% | 91.4% | –
10 | N#C/C(=C\c1ccccc1Cl)c1cc2ccccc2[nH]1 | 81.4% | 83% | 93.1% | 85.8% | 80.5% | 85.9% | 76.5% | 92.4% | – | 114% | 77.1% | 92.4% | 69.7% | 130% | – | 73.1% | 98.6% | -4.12% (active) | 77.1% | 97.7%
11 | O=C(CCCOc1ccc(Br)cc1)Nc1ncc(Cc2ccc(F)cc2)s1 | 38.6% | 55% | 76.5% | 80.4% | 72.9% | 68.8% | 50.2% | 64.6% | 76.8% | 93.3% | 77% | 82.7% | 62.6% | 86.5% | 72.9% | 37% | 76.7% | 64.4% | 73.8% | –
12 | Nc1nc2ccccc2c2c(=O)c3ccc(Cl)cc3sc12 | 101% | 96.3% | 102% | 84.8% | 89.9% | 104% | 92.5% | 98% | 110% | 106% | 89.2% | 91.3% | 96.1% | 130% | 83.6% | 89% | 99.7% | 94.5% | 93.6% | –
13 | C#CCOCC1CN(C)C(=O)O1 (stereo unspecified) | 98.1% | 98.5% | 107% | 103% | 109% | 114% | 112% | 105% | 110% | 116% | 115% | 103% | 97.1% | – | 105% | 104% | 107% | 98.9% | 89.6% | –
14 | CCN1C(=S)N(CC)C2C1NC(=S)N2/N=C/C=C/c1ccccc1 (stereo unspecified) | 26.5% | -21.6% (active) | 31.4% | 27.7% | 36.5% | 25% | 24.5% | 37.6% | 53.6% | 46.7% | 62.5% | 40.8% | 40% | 69.2% | 39.3% | 30.4% | 0.507% (active) | 14.7% | 26.4% | –
